We go through 95 molecules from ChEMBL document CHEMBL3988442, “University of Dundee, Small-Polar-MMV Screening Library” (2021).

Screen size: about 38,000 compounds; about 1,200 (3.2%) showed an effect of 50% or more. The median lay at about -58%. Many of the other results were omitted from the sample, so strong results are more common in it than they were.

For this experiment, the system named is Plasmodium falciparum. Put plainly: Calibr Malaria Delayed Death Assay SOP. The class given is functional, organism-based. Details: scale not given: in the data most compounds retested in dose-response had high values. Particulars: concentration 4.99e-06 (unit not given; other assays of the set use mol/L).
As for `COc1ccc2c(ccn2CCC(=O)Nc2ccc(C(N)=O)cc2)c1`, the “Percent Effect” value is -55.48%.

Turning to `Cc1cnn(CCCNC(=O)NCCS(=O)(=O)Nc2ccccc2)c1`, the “Percent Effect” value was -111.9%. For the molecule `O=C(C[C@@H]1COC[C@H]2CN(Cc3cccnc3)C[C@@H]12)N1CCCC1.O=C(O)C(F)(F)F.O=C(O)C(F)(F)F`, the “Percent Effect” value is reported as -138.8%. The result for `COCCN1C(=O)[C@H]2CC[C@@H]1CN(S(=O)(=O)c1cccc(Cl)c1)C2` reads -81.8%. As for `Cn1cc(CN2CCCC23CCN(C(=O)c2ccsc2)CC3)cn1.O=C(O)C(F)(F)F`, the “Percent Effect” value is on record as -0.2713%. Next, `CCCc1cncnc1N1CCC(NCc2ccncc2)CC1`: 65.25%; `O=C(O)c1ccc(CNC(=O)C2CCN(Cc3ccco3)CC2)s1`: -25.63%; `COc1c(CNC2CCc3cc(F)ccc32)c(C(C)C)nn1C` (stereo not given): 57.77%.

Consider `COc1ccccc1CNc1c(N2CCN(C(C)=O)CC2)c(=O)c1=O`, for which the “Percent Effect” value is on record as -13.77%.

`CN(Cc1cc(Cl)cc2cccnc12)CC1CCN(CCO)CC1`: the “Percent Effect” value stood at 88.36%. On to `O=C(c1cccnc1O)N(CCO)Cc1cc(Br)ccc1F`, for which the “Percent Effect” value is -29.02%. The result for `CC(C)n1ncc2c1NC(=O)CC21C(=O)Nc2cc(Cl)cc(Cl)c21` (stereo not given) reads -81.88%; that for `CCOCc1nc2c(c(N3CCN4CCCC4C3)n1)CCNCC2` (stereo not given), -33.92%. `Cc1cc(C)c2cc(CNCc3ccco3)c3nn(C)c(=O)n3c2c1`: the “Percent Effect” value worked out at 74.31%. On to `CCN1Cc2cc(F)ccc2N(C(=O)C2CCC2)CCC1=O`, for which the “Percent Effect” value was -44.87%. Next, `Cn1nc(CN2CCCN(C3CCCC3)CC2)c2c(Cl)cccc21`: 68.46%. Next, `CN(Cc1ccc(C#N)cc1)CC1CCS(=O)(=O)C1` (stereo not given): -39.39%; `CC(=O)N1CCN(c2nc(C(F)(F)F)nc3sc(C)c(C)c23)CC1`: -31.05%; `Cc1c(C(=O)NC2=NCCS2)cnn1-c1ccc(Cl)cc1`: -71.42%. The result for `c1cncc(-c2nc(C3CC3)ncc2-c2ccnc(N3CCCC3)n2)c1` reads -168.7%; that for `CCOC(=O)CC1(Nc2nc(C)nc3c2cnn3C)CCCCC1`, -28.38%. Take `OCCN1CCN(Cc2coc(-c3cccc(F)c3)n2)CC1`: the “Percent Effect” value is -200.4%. The result for `COc1ccccc1N1CCC(CNCc2cccc(C#N)c2)C1` (stereo not given) reads 0.8345%; that for `FC(F)(F)c1ccnc(N2CCC(c3nccn3CC3CC3)CC2)n1`, -11.94%.

With `Cc1nc(CN2CCCCC2Cn2cncn2)nc2ccccc12` (stereo not given), the “Percent Effect” value came out at -55.02%.

On to `CCC(Nc1nc(CCN)nc2ccccc12)c1cc(C)ccn1` (stereo not given), for which the “Percent Effect” value is on record as -26.25%.

Turning to `O=c1cc(CN(Cc2ccco2)C2CC2)nc2ccc(Br)cn12`, the “Percent Effect” value was -50.29%. Next, `COC(=O)N1CCC(NC(=O)N2CCCC2c2ccsc2)CC1` (stereo not given): -44.77%; `COC1COC2(CCN(Cc3cccc(C#N)c3)CC2)C1.O=C(O)C(F)(F)F` (stereo not given): -4.356%.

For `Cc1cc(C)n(C2CN(CC(=O)N(C)Cc3cnn(C)c3)C2)n1`, the “Percent Effect” value is -103.6%. Next, `CC(C)Nc1ncnc2c1CCN(C(=O)CC1CCCC1)CC2`: -30.46%; `Cc1ccnc(N2CCC(NCCOc3ccccc3)CC2)n1`: 9.901%; `Cc1cc(N(Cc2cccnc2)C2CC2)n2nc(C(F)(F)F)nc2n1`: 22.81%.

As to `c1ccc(Oc2nccc3occc23)c(CN2CCCCC2)c1`, the “Percent Effect” value was determined as 71.51%. Next, `c1ccc(COCC2CN(Cc3ccsc3)Cc3nccn3C2)nc1` (stereo not given): 1.035%; `CC(=O)Nc1ccc2nc(-c3nccn3C[C@@H]3CCCO3)ccc2c1`: -89.17%; `c1cncc(-c2nc3c(c(NCC4(c5ccncc5)CC4)n2)CCC3)c1`: -35.93%. For the molecule `CC(C)CCN1CCC2(CCCN(c3nncs3)C2)C1.O=C(O)C(F)(F)F` (stereo not given), the “Percent Effect” value is reported as -67.46%. Next, `COCCN1C(=O)CC(c2cccnc2)C12CCN(C(=O)C1CC1)CC2.O=C(O)C(F)(F)F` (stereo not given): -113.7%; `CC(O)CN1CCC(CNCc2cccc(OC(C)C)c2)CC1` (stereo not given): 61.47%; `CCn1ccnc1CN1CCCC1c1c(C)nn(C)c1OC` (stereo not given): -32.78%. The result for `CCn1ncc2c1C(COC)N(C(=O)c1ccsc1)CC2.O=C(O)C(F)(F)F` (stereo not given) reads -121.1%; that for `Cn1nccc1NC(=O)c1cccc(CN2C[C@H]3CC[C@@H](C2)N3)c1`, -132.7%. The result for `COCC1CN(C(=O)Cc2cccs2)Cc2nnn(CC3CC3)c21` (stereo not given) reads -20.67%; that for `Cc1cc(NCCO)nc(-c2ccccc2O)n1`, -228.5%.

For the molecule `COc1ccc2c(ccn2CC(=O)NC[C@@H]2CCCN3CCCC[C@H]23)c1`, the “Percent Effect” value is reported as -61.04%. Next, `CC(C)n1c2ccccc2c2c1cc(C(=O)NC1CC1)n2C(=O)N(C)C`: -14.52%.

Turning to `O=C(NCC(O)C1CC1)Nc1cnn(Cc2ccccc2)c1` (stereo not given), the “Percent Effect” value is recorded as -47.94%.

For the molecule `CCc1cc(NCCc2cccnc2)n2nc(C)c(C)c2n1`, the “Percent Effect” value is -66.72%. The result for `CO[C@@H]1CCN(c2ncccn2)[C@H]1Cc1ccccc1` reads -224.1%; that for `O=C(CC1NC(N2CCc3ccccc32)=NC1=O)Nc1ccccc1` (stereo not given), -56.07%; that for `CCN(Cc1cnn(CC)c1)Cc1c(Cl)cncc1Cl`, -11.88%. The result for `COCCN1CC[C@@H](OC)[C@@H]1Cc1ccccc1.O=C(O)C(F)(F)F` reads 1.708%; that for `CN1CCN(c2ccc(Br)cc2NC(=O)c2ccco2)CC1`, 52.34%.

As for `Cc1cccc(CN2C(=O)CO[C@@H]3CN(Cc4cnn(C)c4)C[C@H]32)c1.O=C(O)C(F)(F)F.O=C(O)C(F)(F)F`, the “Percent Effect” value is recorded as -89.5%. Next, `CN(Cc1ccco1)C[C@H]1OC[C@@H]2CCN(Cc3cccnc3)C[C@@H]21.O=C(O)C(F)(F)F.O=C(O)C(F)(F)F.O=C(O)C(F)(F)F`: -41.37%; `CC(=O)Nc1nc(C2CCN(C(=O)c3ccncc3)CC2)cs1`: 10.73%. The result for `CNCc1cc(F)ccc1Oc1ccc(F)cc1` reads 15.63%; that for `Cc1ccc(O)c(CNCC(C)c2nc3ccccc3o2)n1` (stereo not given), 62.12%. Next, `c1coc(CN2CCn3c(nc4ccccc43)C2)c1`: -138.4%; `Cc1ncc(C(=O)N2CCCCC2c2nc3cc(F)ccc3[nH]2)c(O)n1` (stereo not given): -22.18%; `CC(=O)N1CCC(Oc2ccc(Cl)cc2C(=O)N2CCCO2)CC1`: -31.72%. For `CC(Nc1nc(-c2ccncc2)nc2c1CCNC2)c1ccccc1` (stereo not given), the “Percent Effect” value was 70.67%. With `CC(NCc1cnc(C2CCC2)s1)c1ccccc1-n1cccn1` (stereo not given), the “Percent Effect” value is -47.47%. For `OCc1cn([C@@H]2c3ccccc3C3(CCNCC3)[C@H]2O)nn1`, the “Percent Effect” value amounted to -123.5%. Turning to `CN(Cc1ccco1)[C@@H]1CN(Cc2cccnc2)C[C@@H]2CCCO[C@@H]21.O=C(O)C(F)(F)F.O=C(O)C(F)(F)F.O=C(O)C(F)(F)F`, the “Percent Effect” value is reported as 27.09%. Next, `Cc1nn(Cc2ccc(C(=O)NCCCN3CCCC3=O)o2)c(C)c1Br`: -82.86%. `CCn1c(CN(C)Cc2csc(C)n2)nc2cc(F)ccc21`: the “Percent Effect” value was 60.85%. On to `Fc1ccc(OCCCNC2=NCCN2)cc1.I`, for which the “Percent Effect” value is given as 3.475%. Next, `COc1cc(F)ccc1C(C(=O)O)N(C)CCN1CCOCC1` (stereo not given): 79.89%. Next, `N#Cc1cc(C#N)c(SCCC(=O)Nc2ccc(F)cc2)nc1N`: 10.11%; `O=C(NC1CC2(CCN(CCO)CC2)c2ccccc21)c1ccno1.O=C(O)C(F)(F)F` (stereo not given): -16.34%; `Cn1cccc1C(CNC(=O)COc1ccc(Cl)cc1Cl)N1CCCC1` (stereo not given): 74.07%. With `Cc1ccc(NC(=O)CN2CCC(OCC3CCCO3)CC2)c(C)c1` (stereo not given), the “Percent Effect” value is listed as -25%. The result for `O=C(C1CCCC1)N1CCC(c2n[nH]c3nccnc23)CC1` reads -90.69%; that for `CN1CCN(Cc2ccc(F)cc2)Cc2cccnc21`, -11.04%. On to `CCN1CCCN(S(=O)(=O)c2cc3ccccc3o2)CC1`, for which the “Percent Effect” value is listed as 83.88%. Next, `N#CC1COCCN1C(=O)c1ccc2[nH]cnc2c1` (stereo not given): -106.6%; `Cc1ccc(-c2cc(C(F)(F)F)nc(N3CCOCC3)n2)s1`: -16.11%.

With `Cc1ccc(CN(CCN(C)C)C(=O)Cc2cn3ccccc3n2)o1`, the “Percent Effect” value is given as -71.99%. Next, `COc1nn(C)c2c1CCCN(C(=O)c1ccc3ccccc3n1)C2.O=C(O)C(F)(F)F`: -93.98%; `COCC(=O)N1CCC2(CC1)CN(c1ccccn1)CCO2.O=C(O)C(F)(F)F`: -99.25%.

For `CCn1ccc(-c2cc(C(=O)O)n3ncc(Cl)c3n2)n1`, the “Percent Effect” value is -63.4%.

Take `COc1cccc(CC2CCCN2CC(N)=O)c1` (stereo not given): the “Percent Effect” value is on record as -61.65%.

Turning to `CC(C)OCc1nn(C)c2c1CCN(CC1CC1)C2.O=C(O)C(F)(F)F`, the “Percent Effect” value is on record as -24.03%. On to `Fc1ccc(CN2CCCC2Cn2cncn2)c2ncccc12` (stereo not given), for which the “Percent Effect” value was 10.61%.

Regarding `COc1ccc(CN2CC[C@H](c3nnc(-c4ccco4)o3)C2)cc1`, the “Percent Effect” value is reported as -19.38%. The result for `C=C(C)CN1CCCC(NS(C)(=O)=O)C1` (stereo not given) reads -112.5%; that for `COc1ccc(Br)cc1CC(=O)N1CCCC1`, -142.1%; that for `Cc1ccc(N2CCC3(CCN(Cc4nccs4)CC3)CC2)nn1`, -7.428%. Turning to `COc1c(CNC2CCCc3ccccc32)c(C(C)C)nn1C` (stereo not given), the “Percent Effect” value amounted to 63.84%.

As for `Cc1cccc2nc(CN3CCCC(C)C3)cc(=O)n12` (stereo not given), the “Percent Effect” value is reported as -16.65%. As for `Cc1ccc(S(=O)(=O)N2CCCCC(N3CCN(C)CC3)C2)cc1F` (stereo not given), the “Percent Effect” value was 37.26%. The result for `CN(C)c1nc(NCCc2cnccn2)ncc1F` reads -28.24%. Take `Cc1nn(C)c(N(C)C)c1CNCC(O)c1ccccc1` (stereo not given): the “Percent Effect” value is recorded as -52.78%.
